Compound activity: PubChem BioAssay, National Center for Advancing Translational Sciences (NCATS)
In the library only some 5.6% were active in any assay of this set; here they are far more common.
Six1-Eya2 inh: inhibitors of human Six1/Eya2 interaction | Q15475+O00167 | AlphaScreen GST-Six1/His-Eya2 binding, biochemical; active compounds read low | activity change, % (concentration not given with the values) | 0.56% of 360,000 active | AID 651725; in the data active = activity change below about -65%; inconclusive = mostly about -30% to -63%
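GST-Six1 + His-Eya2 (5X stock: 250/500 nM); Tris pH 8.0, 300 mM NaCl, 0.05% BSA, 0.02% Tween 20; GSH donor/Ni acceptor beads; 1 h 37 °C dark; AlphaScreen readout.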
Gal4-VP16 FLuc: inhibits Gal4-VP16 luciferase reporter, ROR gamma counter-screen; Drosophila S2 Gal4-VP16 UAS-luciferase, luminescence, 20 h; Potency, µM (titrated, usually from 53.6 µM), hits mostly inhibitors; 3.5% of 310,000 active; AID 2546;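 note: Gal4-VP16 expression switched on by copper sulfate through the metallothionein promoter; nearly all actives have a fitted effect of over 50% in size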
PKM2 activator: PKM2 (human) enzyme activation; AID 1631; Potency, µM (top dose mostly 57.5 µM), hits mostly activators; P14618; 0.34% of 260,000 active; purified PKM2, Kinase-Glo ATP luminescence, activation; response scale: 0% is enzyme alone, no compound; note: nearly all actives have a fitted effect of over 55% in size
Target sequence (P14618 whole entry, looked up): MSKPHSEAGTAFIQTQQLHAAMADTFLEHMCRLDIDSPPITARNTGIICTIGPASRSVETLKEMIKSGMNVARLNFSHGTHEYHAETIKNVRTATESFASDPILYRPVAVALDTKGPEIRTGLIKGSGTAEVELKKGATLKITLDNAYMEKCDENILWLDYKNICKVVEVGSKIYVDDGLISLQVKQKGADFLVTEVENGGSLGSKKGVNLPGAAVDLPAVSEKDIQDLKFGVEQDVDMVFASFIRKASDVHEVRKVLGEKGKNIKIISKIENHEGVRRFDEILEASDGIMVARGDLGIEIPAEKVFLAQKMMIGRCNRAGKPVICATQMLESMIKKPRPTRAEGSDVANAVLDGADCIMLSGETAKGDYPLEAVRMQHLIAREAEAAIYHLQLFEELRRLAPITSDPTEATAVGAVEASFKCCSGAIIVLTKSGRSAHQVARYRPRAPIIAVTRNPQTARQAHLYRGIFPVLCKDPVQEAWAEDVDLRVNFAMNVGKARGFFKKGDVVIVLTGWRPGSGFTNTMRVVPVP
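Purified hPK-M2 (>95% pure) converted ADP (0.1 mM final) to ATP with 0.5 mM PEP in 50 mM imidazole pH7.2, KCl, MgCl2, Tween 20, BSA; 1 h at room temperature. ATP detected by Kinase-Glo luminescence.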
CtBP-E1A inh: CtBP/E1A binding inhibition; AlphaScreen GST-E1A/His-CtBP binding, 1536-well; active compounds read low; activity change, % (concentration not given with the values); 0.49% of 340,000 active; AID 651724; in the data active = activity change below about -65%; inconclusive = mostly about -30% to -63%
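GST-E1A and His-tagged CtBP (125 nM each as 5X stock) were preincubated with pin-transferred compound for 2 h at 37 °C in the dark, then glutathione donor and nickel acceptor beads were added for 1 h before AlphaScreen reading.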
RORgamma inh: ROR gamma (mouse) transcription inhibition. P51450. Drosophila S2 Gal4-RORgamma UAS-luciferase reporter, 20 h. Potency, µM (top dose mostly 53.6 µM), actives largely listed as inhibitors. 5.4% of 310,000 active. AID 2551; note: nearly all actives have a fitted effect of over 60% in size
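Stable Schneider cell line, Gal4 DNA-binding domain fused to ROR gamma, UAS-luciferase. Cmpd 1 hr RT → CuSO4 700 uM final → 20 hr RT → luciferase reagent 10 min → luminescence.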
Each line names hits and unclear results; the compound was inactive in the other large screens. Unless noted, calls come from the whole dose curve; as a rule, active = well fitted curve in the direction sought with a large enough effect; inconclusive = small, poorly fitted or top-dose-only effect, or another doubt; inactive = no such curve, though single readings can be large; an effect the other way counts as inactive or inconclusive.

COc1cccc(NC(=S)NCCC(c2ccccc2)c2ccccc2)c1	Gal4-VP16 FLuc 22µM, RORgamma inh inconclusive
Cc1ccc(S(=O)(=O)NCc2ccco2)cc1C	none
CC(C(=O)Nc1ccc(S(=O)(=O)N2CCOCC2)cc1)N1C(=O)C2CC=CCC2C1=O (stereo not drawn)	none
COc1ccc(/C=N/NC(=O)c2cccnc2)c2ccccc12	RORgamma inh 1.3µM (no result: PKM2 activator)
Cc1ccc(-n2c3c(c(=O)[nH]c2=O)C(NS(=O)(=O)c2ccc(Cl)cc2)(C(F)(F)F)C(=O)N3)cc1 (stereo not drawn)	none
C/C(Cl)=C\Cn1c(O)c(N=O)c2ccccc21	Gal4-VP16 FLuc inconclusive
Cc1ccc(NC(=S)NCc2ccc3c(c2)cc(C)n3C)c(C)c1	Six1-Eya2 inh inconclusive, Gal4-VP16 FLuc 13µM, RORgamma inh 1µM (no result: CtBP-E1A inh)
COc1cc(C(=S)N2CCOCC2)cc(OC)c1OC(=O)c1ccc(F)cc1	RORgamma inh inconclusive
C/C(=N\O)c1cc(Cl)cc(Cl)c1O	RORgamma inh inconclusive
Cc1nc2ccccc2n1CCc1nc2c3ccccc3nc(=S)n2[nH]1	Gal4-VP16 FLuc 10µM, RORgamma inh 3.55µM
Cc1nc2ncccn2c1-c1csc(Nc2ccc(O)cc2)n1	Six1-Eya2 inh -87, PKM2 activator inconclusive, CtBP-E1A inh -90
CCOC(=O)c1c(C)cc(C)n2c1nc1ccccc12	RORgamma inh 5.6µM
O=S(=O)(Nc1ccc(N2CCOCC2)nn1)c1ccccc1	PKM2 activator 14µM
COc1ccc(-c2nc(CN3CCCCC3c3nccn3C)c(C)o2)c(C)c1C (stereo not drawn)	Gal4-VP16 FLuc inconclusive, RORgamma inh 4.47µM
O=c1c(-c2ccc(Cl)cc2)nc2cnc(N3CCNCC3)nc2n1-c1ccccc1	none (no result: Six1-Eya2 inh, PKM2 activator, CtBP-E1A inh)
Cc1ccnc(NC(=O)c2sc3ccccc3c2Cl)c1	Gal4-VP16 FLuc 1.4µM, RORgamma inh 0.28µM
O=C(NC1CCCCC1)N(Cc1nc2ccccc2c(=O)[nH]1)C1CCCC1	none
CCCOc1ccc(NC(=O)C2CC(=O)N/C(=N/N=C(C)/C=C/c3ccc(N(C)C)cc3)S2)cc1 (stereo not drawn)	Six1-Eya2 inh inconclusive, Gal4-VP16 FLuc 3.2µM, RORgamma inh 2.8µM
COC(=O)CCN1CCc2cc(N=Nc3ccc([N+](=O)[O-])cc3)ccc21	Six1-Eya2 inh inconclusive, CtBP-E1A inh inconclusive
CC1(C(=O)Nc2ccc3c(c2)OCCO3)CN(S(C)(=O)=O)CC(=O)N1C1CCCCCC1 (stereo not drawn)	none (no result: Gal4-VP16 FLuc, PKM2 activator, RORgamma inh)
O=C(O)c1ccccc1Nc1ccc(CCc2ccc(Cl)c(Cl)c2)cc1	none (no result: Six1-Eya2 inh, PKM2 activator, CtBP-E1A inh)
N#C/C(=C\c1ccc(Cl)cc1)C(=O)Nc1cccnc1	none
CC(C)(C)c1nc(Sc2ccc([N+](=O)[O-])cn2)n[nH]1	none
COc1ccc(NC(=S)NC(NC(=O)C(C)C)C(Cl)(Cl)Cl)c([N+](=O)[O-])c1 (stereo not drawn)	Gal4-VP16 FLuc inconclusive, RORgamma inh 17.8µM
O=C(COC(=O)c1cccc(S(=O)(=O)N2CCN(c3ccccc3)CC2)c1)NCc1ccco1	Gal4-VP16 FLuc 10µM, RORgamma inh 8.9µM
CC(=O)c1ccc(S(=O)(=O)NCCOc2ccccc2)cc1	none (no result: Gal4-VP16 FLuc, PKM2 activator, RORgamma inh)
C/C(=N\Nc1ccc(S(N)(=O)=O)cc1[N+](=O)[O-])c1ccc2c(c1)OCO2	Six1-Eya2 inh inconclusive, Gal4-VP16 FLuc 11µM, CtBP-E1A inh inconclusive, RORgamma inh inconclusive
Cc1ccc(C)c(N(CC(=O)NC(C)C)C(=O)CCC(=O)Nc2ccccn2)c1	RORgamma inh inconclusive
Oc1c(Br)cc(/C=N/n2c(-c3ccccc3)n[nH]c2=S)cc1Br	RORgamma inh inconclusive
O=C(CCCn1c(=S)[nH]c2cc3c(cc2c1=O)OCO3)N1CCN(c2ncccn2)CC1	RORgamma inh 16µM
COc1cc(OC)cc(C(=O)NCCC(c2ccccc2)c2ccccc2)c1	none (no result: PKM2 activator, CtBP-E1A inh)
CCOc1cc(S(=O)(=O)NCc2cccs2)ccc1Cl	RORgamma inh inconclusive
CCOC(=O)CC1CCCCN1Cc1nc(-c2ccc(F)c(OC)c2)oc1C (stereo not drawn)	RORgamma inh 3.5µM
CCN(C(=S)Nc1cccc(C)c1)c1ccccc1	Gal4-VP16 FLuc inconclusive, PKM2 activator inconclusive, RORgamma inh 16µM
CCNC(=S)NNC(=O)c1cc(-c2ccc(OCC)cc2)nc2ccccc12	none
Cn1c(CN2CCN(c3ccc(Cl)cc3)CC2)nc2ccccc21	Gal4-VP16 FLuc inconclusive, RORgamma inh 6.3µM
S=c1[nH]nc(-c2ccco2)n1/N=C/c1ccccn1	none (no result: Six1-Eya2 inh, CtBP-E1A inh)
Cc1cccc2nc(CSc3ccc(Cl)cc3)cn12	Gal4-VP16 FLuc inconclusive, RORgamma inh 7.9µM
CCn1c(C)nc2cc(C(=O)NNC(=S)Nc3ccccc3OC)ccc21	RORgamma inh 13µM
Cc1nc2nc(SCC(=O)c3ccc([N+](=O)[O-])cc3)[nH]c2cc1Br	Gal4-VP16 FLuc inconclusive, RORgamma inh 2.5µM
O=C(c1cc[n+]([O-])cc1)N1CCCC(N2CCN(c3cccc(C(F)(F)F)c3)CC2)C1 (stereo not drawn)	RORgamma inh 1.3µM
Cc1cc([N+](=O)[O-])ccc1N(C)C	none
COc1ccc(-c2cc(-c3ccccc3)nc(N)n2)c(O)c1	Six1-Eya2 inh -76.6 (no result: Gal4-VP16 FLuc, PKM2 activator, RORgamma inh)
Cc1ccc(C(C)C)c(OCc2ccc(C(=O)N/N=C/c3ccc(O)c(O)c3)cc2)c1	Gal4-VP16 FLuc 35µM, RORgamma inh inconclusive
Fc1ccc2nc(Nc3nc4c(F)cc(F)cc4s3)sc2c1	Gal4-VP16 FLuc 6.31µM, RORgamma inh 8.91µM
CCC(C)NC(=S)NNC(=O)c1ccncc1 (stereo not drawn)	Gal4-VP16 FLuc 13µM, RORgamma inh 3.2µM
CC(C)c1csc(CN2CCC(C(=O)Nc3cccc(-c4ccco4)c3)CC2)n1	none (no result: Gal4-VP16 FLuc, PKM2 activator, RORgamma inh)
O=C(CNc1cccc2ccccc12)N/N=C/c1ccc(OC(=O)/C=C/c2ccco2)cc1	Six1-Eya2 inh inconclusive, CtBP-E1A inh -79
O=[N+]([O-])c1ccc2c(c1)ncn2CCc1ccccc1	PKM2 activator 7.1µM
CCCC(=O)NC(c1ccccc1OC)c1ccc2cccnc2c1O (stereo not drawn)	Six1-Eya2 inh -88, Gal4-VP16 FLuc 2.2µM, PKM2 activator inconclusive, CtBP-E1A inh -84, RORgamma inh 5µM
O=C(CN1C(=O)CC(c2ccco2)Sc2ccccc21)NC1CCCCC1 (stereo not drawn)	none
Cn1nc(C(=O)OCC(=O)Nc2cccc(S(=O)(=O)N3CCCC3)c2)c2ccccc2c1=O	RORgamma inh inconclusive (no result: CtBP-E1A inh)
COc1cc(N2C(=O)C=CC2=O)c(OC)cc1Cl	Gal4-VP16 FLuc 4.5µM, PKM2 activator 8.9µM, RORgamma inh 5.6µM
